Reference: ChEMBL document CHEMBL3433997, “St. Jude Leishmania screening dataset” (2016)

These compounds were tested against Hexose transporter 1 (Plasmodium falciparum) (UniProt O97467) (assay: ST_JUDE_LEISH: Cytotoxicity at 2uM final concentration against transgenic Leishmania Mexicana promastigotes LmPfHT that are glucose transport deficient and complemented with the Plasmodium falciparum hexose transporter. Activity is measured by DNA content using SYBR green in vitro).
Type: functional

First: O=C(Cn1c(CCc2cccc(F)c2F)nc(=O)c2ccccc21)N(CCCN1CCCCC1)Cc1ccc(-c2ccc(C(F)(F)F)cc2)cc1
Second: Cc1ccc(CNC(=O)[C@H](Cc2ccccc2)Nc2cc(C)nc(NCC3CCCCC3)n2)cc1
The inhibition of the first is lower: 3.25% for the first, 4.57% for the second.

Going from `CCn1c2ccccc2c2cc(C=NN=c3cc(C)[nH]c4ccccc34)ccc21` to `CN(C)c1cc2c(Nc3ccc4nc(Cc5ccccc5)[nH]c4c3)ncnc2cn1`, the inhibition falls from 6% to 5.87%.

Going from `CCN(CC)CCCC(C)N=c1cc(C=Cc2ccccc2Cl)[nH]c2cc(Cl)ccc12` (stereo not drawn) to `CCOC(=O)C1=C(C)NC2=C(C(=O)CCC2)C1c1cn(Cc2ccc(Cl)cc2Cl)nc1-c1ccccc1` (stereo not drawn), the inhibition falls from 3.03% to -1.29%.

Compared with `CN1CCC(NCc2cccc(-c3cccc(S(=O)(=O)NCc4ccccc4)c3)c2)CC1`, `CCCCCc1cc(O)c2c(c1)OC(C)(C)C=C2C1=CCN(Cc2ccsc2)CC1` is higher in inhibition: -2.65% for the first, 2.79% for the second.

First: O=C(CC(=O)C(F)(F)F)c1ccc2c(c1)OCO2
Second: O=C(Nc1cc(Cl)cc(Cl)c1)c1cc(Cl)c(=O)n(Cc2cccc(Cl)c2)c1
The inhibition of the first is higher: 1.74% for the first, -1.14% for the second.

Compared with `Cc1ccc2ccncc2c1N`, `COc1ccc2nc(C)cc(N/N=C/c3ccc([N+](=O)[O-])o3)c2c1` is higher in inhibition: 3.24% for the first, 6.04% for the second.

`CCOc1cc(Cc2cnc(N)nc2N)cc(OCC)c1OCC` showed an inhibition of 1.8%.

The compounds below were run against Glucose transporter (Leishmania mexicana) (UniProt O61059) (assay: ST_JUDE_LEISH: Cytotoxicity at 2uM final concentration against transgenic Leishmania Mexicana promastigotes LmGT2 that are glucose transport deficient and complemented with the L. Mexicana glucose transporter 2. Activity is measured by DNA content using SYBR green in vitro).
Type: functional

First: COc1cc(NC(=O)c2c(-c3c(F)cccc3Cl)noc2C)c(OC)cc1Cl
Second: O=C(Nc1cc(Cl)cc(Cl)c1)c1cc(Cl)c(=O)n(Cc2cccc(Cl)c2)c1
The inhibition of the first is lower: -4.01% for the first, -1.24% for the second.

First: CCN(CC)C(C)(C)CN(Cc1ccc(-c2ccc(C(F)(F)F)cc2)cc1)C(=O)Cn1c(CCc2cccc(F)c2F)nc(=O)c2ccccc21
Second: O=C(Cn1c(CCc2cccc(F)c2F)nc(=O)c2ccccc21)N(CCCN1CCCCC1)Cc1ccc(-c2ccc(C(F)(F)F)cc2)cc1
The inhibition of the first is higher: 5.98% for the first, 1.99% for the second.

First: COc1ccc(C(=O)CCC(=O)N(CCSC(C)(C)C)Cc2ccc(-c3ccc(CNCCc4ccc(S(C)(=O)=O)cc4)cn3)cc2)cc1F
Second: CC(C)Oc1cc(-c2ccc(S(C)(=O)=O)cc2)nc(N(Cc2cccc(F)c2F)Cc2cccc(F)c2F)n1
The inhibition of the first is higher: 7.07% for the first, -2.49% for the second.

Going from `CC(C)c1ccc(NC(=O)N2CCc3ccc(OCCN(C(C)C)C(C)C)cc32)c(Br)c1` to `COc1ccc2nc(C)cc(N/N=C/c3ccc([N+](=O)[O-])o3)c2c1`, the inhibition falls from 1.63% to 0.72%.

First: Cc1ccc2c(c1)C1(CC(=O)N(CCc3scnc3C)C1=O)C(=O)N2Cc1ccccc1 (stereo not drawn)
Second: Cc1nc2ccc([N+](=O)[O-])cc2c(=O)n1OCc1ccccc1
The inhibition of the first is higher: 3.42% for the first, 2.66% for the second.

Going from `CCc1cn2c3c(cc(C(=O)N[C@@H](Cc4ccccc4)[C@H](O)CNCc4ccccc4C)cc13)N(C)S(=O)(=O)CC2` to `CN1CCC(NCc2cccc(-c3cccc(S(=O)(=O)NCc4ccccc4)c3)c2)CC1`, the inhibition rises from 1.96% to 2.47%.

First: COc1cccc(CN2CCCN(Cc3cccc(NC(=O)c4ccc(-c5ccccc5)cc4)c3)CC2)c1
Second: COc1ccc(-c2ccc(NC(=O)c3cccc(C#N)c3)cc2)cc1CN1CCCC(C(N)=O)C1 (stereo not drawn)
The inhibition of the first is lower: -6.64% for the first, 5.2% for the second.

Compared with `COC(=O)c1ccc2nc(-c3ccc(/C=C/C(=O)NCc4ccc(Cl)c(Cl)c4)cc3)[nH]c2c1`, `CN1CCC(C(=O)Nc2cccc(-c3ccc(-c4nc5cc(F)ccc5[nH]4)cc3)c2)CC1` is higher in inhibition: 4.71% for the first, 9.64% for the second.

First: O=C(NC1CCN(c2ccnc3cc(Cl)ccc23)C1)c1cccc(F)c1 (stereo not drawn)
Second: O=C(Nc1ccc(Br)cc1)N1CCC(n2c(-c3ccccc3)nc3cccnc32)CC1
The inhibition of the first is lower: 1.42% for the first, 4.12% for the second.

First: O=C(Nc1ccc2[nH]c(-c3ccccc3)nc2c1)c1cc(-c2ccc3c(c2)OCCO3)n[nH]1
Second: Fc1ccc2[nH]c(-c3cccc(-c4ccc(CN5CCC(CCN6CCCCC6)CC5)cc4)c3)nc2c1
The inhibition of the first is higher: 11.4% for the first, 10.4% for the second.

First: O=C(NCCCCN1CCC(c2c[nH]c3ccccc23)CC1)c1ccc(-c2ccc(C(F)(F)F)cc2)cc1
Second: COCCN1CCC(N(Cc2ccc(-c3ccc(C(F)(F)F)cc3)cc2)C(=O)Cn2c(CCc3cccc(F)c3F)cc(=O)c3c2CCC3)CC1
The inhibition of the first is higher: -0.72% for the first, -2.32% for the second.

Compared with `Fc1ccccc1-c1cc(Nc2ccncc2)nc(-c2cccnc2)n1`, `C(=N\Nc1nccc2sc(-c3cccnc3)cc12)/c1cccnc1` is higher in inhibition: -6.71% for the first, 1.05% for the second.

First: N=C(NCC1CC1c1ccccc1)c1cccc(C(=N)NCC2CC2c2ccccc2)n1 (stereo not drawn)
Second: O=C(c1ccccc1)N(Cc1ccccc1-c1ccc(CNCCc2ccccc2)cc1)C1CCN(Cc2ccccc2)CC1
The inhibition of the first is lower: 6.3% for the first, 14.7% for the second.

Compared with `COc1cc2nc(N3CCC(CCCC4CCNCC4)CC3)nc(NCc3ccccn3)c2cc1OC`, `COc1cc(C=CC(=O)N2CCC3(CC2)CC(=O)c2ccccc2O3)cc(OC)c1OC` is lower in inhibition: 57.1% for the first, -0.58% for the second.

Going from `CCN(CC)c1ccc(C=CC(=O)NCCN2CCC(N(C)C3CCCCC3C)CC2)cc1` (stereo not drawn) to `O=C(/C=C/c1ccc(Cl)cc1)NCCCCCN1CCCC(C(=O)Nc2ccc(Cl)cc2)C1` (stereo not drawn), the inhibition rises from -0.02% to 3.7%.

First: CN(C)c1ccc(CN2CCCC(CNC(=O)c3ccc(-c4cccc(C(F)(F)F)c4)s3)C2)cc1 (stereo not drawn)
Second: Cc1ccc(CNC(=O)[C@H](Cc2ccccc2)Nc2cc(C)nc(NCC3CCCCC3)n2)cc1
The inhibition of the first is lower: -0.14% for the first, 0.14% for the second.

Going from `CCn1c2ccccc2c2cc(C=NN=c3cc(C)[nH]c4ccccc34)ccc21` to `CN(C)c1cc2c(Nc3ccc4nc(Cc5ccccc5)[nH]c4c3)ncnc2cn1`, the inhibition rises from 0.19% to 2.46%.

Compared with `CCN(CC)CCCC(C)N=c1cc(C=Cc2ccccc2Cl)[nH]c2cc(Cl)ccc12` (stereo not drawn), `CCOC(=O)C1=C(C)NC2=C(C(=O)CCC2)C1c1cn(Cc2ccc(Cl)cc2Cl)nc1-c1ccccc1` (stereo not drawn) is higher in inhibition: 1.56% for the first, 1.62% for the second.

First: CCCCCc1cc(O)c2c(c1)OC(C)(C)C=C2C1=CCN(Cc2ccsc2)CC1
Second: CCOc1cc(Cc2cnc(N)nc2N)cc(OCC)c1OCC
The inhibition of the first is lower: 2.52% for the first, 9.33% for the second.

First: O=C(CC(=O)C(F)(F)F)c1ccc2c(c1)OCO2
Second: Cc1ccc2ccncc2c1N
The inhibition of the first is lower: 2.14% for the first, 6.36% for the second.
